In PubChem BioAssay AID1508600 (Functional Genomics Laboratory (NCATS/FGL), 2020):
Screen size: about 53,000 sequences; about 3,700 (7%) were called active. The sample as a whole holds a higher share of actives than the screen did. A number with no mark means an inactive call.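 Rule for the calls: active = gene knockdowns whose robust z-score for IL-1 alpha signal is at least 2 or at most -2, so actives lie on both sides; inactive = the rest.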

Assay: Components of the Cytosolic LPS Sensing Pathway: Gene Identification via Genome-wide siRNA Screen;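 note: robust z of the log signal after scaling to non-targeting control siRNA wells of the plate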
Settings: RAW264.7 macrophages, IL-1a HTRF, actives lie on both sides, screened at 100 nM (by protocol), cells primed 5 h with Pam3CSK4 first
Outline: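 Read-out: IL-1a HTRF on supernatant, divided by plate negative-control median ×100, log-transformed and converted to robust z-score. Cells were RAW264.7 given 100 nM siRNA, Pam3CSK4-primed 5 hours, then LipidA-transfected 24 hour.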

| Sequence | z-score |
| --- | --- |
| GGUGCUAAUGACCUUUGAATT against Dbp | -1.5 |
| CCAUGACAUUUCCUAAGUUTT against Sall3 | -0.2 |
| GCAGGUUCACGACACCAACTT against Sv2a | -1.35 |
| GGGCAAGAAAGGUGUUUUGTT against Prdx5 | 0.432 |
| CGGGAUAGACUAUAAGACUTT against Rab40c | 0.612 |
| GGAAUUGAGACCCAAUAUUTT against Cnot7 | -0.353 |
| GGAGAAAGUUGAACGUAUUTT against Cct2 | -2.58 (active) |
| GGUCAUGGAUCAGAAAGAATT against Hnrnpd | 0.297 |
| GGACAGGAUCAGAGAAAGATT against Zbtb7c | -2.15 (active) |
| GCUUUAGUACAGGCCUCUATT against Tent4a | 0.444 |
| CCCAGGUAGUAUACAAGGUTT against Pcdh1 | 2.42 (active) |
| CCAAUUACCUGAAUAAAGCTT against Epb41l5 | 1.19 |
| GGAUGCUUUAACUUCAAACTT against Crebrf | 2.56 (active) |
| GGUCCAGAUCAGUUGACAGTT against Srsf5 | 0.812 |
| GCUGGUAUGACCAAGAGAATT against Mutyh | 0.679 |
| GGAAUUAUUCAGCAAGACUTT against Cdrt4 | -0.636 |
| GCUGUUGGUUUCUACUCACTT against Adam21 | -0.0536 |
| GCUGCACAUUGUCCAUUAUTT against Car12 | 2.3 (active) |
| GGUGGUGGAAUGCUAAAAATT against Gys1 | 2.29 (active) |
| CCUCAAUCAAAAUGUAAGUTT against Atp6v0a2 | 0.456 |
| GGAAAAAGAACACCUUUUATT against Ints6l | -0.74 |
| GCUCAACAGGCUCAACUACTT against Cndp2 | 0.492 |

| Sequence | z-score |
| --- | --- |
| CCUACCAUAGCAACACUAUTT against Kcna2 | 3.14 (active) |
| GGUCGUGCAUGACAACUAUTT against Itk | 2.62 (active) |
| GGAAAACUCAUCAUACCAGTT against Ugt3a1 | 0.737 |
| CCCACUUUCUUUGAUAACUTT against Bcl2l11 | 0.585 |
| GGAGAACAAAGAUUUCGUGTT against Lhfpl4 | -0.897 |
| GGAUUAAAUCCGAAAAGCUTT against Tmem51 | -2.36 (active) |
| AGAGAGAUAUUGUUCAUCATT against Psg22 | 0.11 |
| GGUAAAAGCUGUUUGAGAGTT against Smim3 | -3.43 (active) |
| GGAUGAAGAUGAAAAAGAUTT against Hoxc9 | -0.247 |
| GGUGAAAGACCAUUUAUUUTT against Zxdc | 0.657 |
| GGAGAGUAACAAUUAUGAATT against Pcdha9 | 0.983 |
| GAAAGAAACGGCAGAUUGCTT against Vmn2r122 | 0.133 |
| GGACAUUGAGGAUUAUGUCTT against Med24 | 0.332 |
| GCCACGGGUAUAUCUAUAGTT against Tigd4 | -0.296 |
| GGACAAGUCGAGUUUCAAGTT against Zfp503 | 1.98 |
| CGUUUGACACUUUUGCCUUTT against Mid1 | 1.09 |
| CCCACAGAACCACACAUUCTT against H2-DMa | 3.11 (active) |
| GGCUCUAGAAGCGAGAAUCTT against Six6 | -0.234 |
| GGAUUAAGAAAGAAACAGGTT against Zfp438 | -0.387 |
| AACUUUCUCAUUCUUACUGTT against Olfr961 | -1.22 |
| GGAAGGACUUAAAUGAUGCTT against Rnf187 | -1.18 |
| CCGCUAUAUCACGGAGCAGTT against En1 | 2.45 (active) |

| Sequence | z-score |
| --- | --- |
| GCCAAUAAUUGUCACACAUTT against Adgrg3 | 1.94 |
| GGAAAUAGAUUUUCAGCUCTT against Dnase2b | 0.138 |
| GGAUGCAGUACGAAAUUCUTT against Psmd1 | -2.93 (active) |
| CGAUGAGACCAACAUCUUUTT against Gpr162 | 0.476 |
| GGACAUGACAUCCAAAGACTT against Prmt1 | -0.649 |
| GGAGCUGGAGACUAAAGCUTT against Slc29a2 | -0.478 |
| GCAUUUAGUGAGUUCAGUGTT against Kirrel3os | 0.855 |
| GGAUACUUUAUGGUAUUUCTT against 9130023H24Rik | 1.45 |
| GGAAGACCUUCUUAAACACTT against Prokr2 | 1.26 |
| GCUUGUCAAGUUUGUGAGCTT against Sec14l4 | -0.0652 |
| GGGCACCUAUUCAGAUACCTT against Map2 | 0.685 |
| GGAGCAUGAGGAUUACUGUTT against Trafd1 | 0.731 |
| CCACACCAUAACAACAUUCTT against Olfr800 | -2.05 (active) |
| GGAGAAAAGCAAUAAUGAATT against Klf12 | -1.07 |
| GGAAGAUGUAUUCUUCUCCTT against Gemin4 | 0.499 |
| GCUGUACUAUCUUUUUCAUTT against Olfr165 | -0.0549 |
| GCUAAAACCCGUUACUUCCTT against Gsta4 | 0.669 |
| CCCUCUUUAUCGUCUGUGATT against Gpha2 | -2.89 (active) |
| GGAGAUGAAGUUAAAGCGATT against Slc26a6 | 0.619 |
| GGAGAACAGUCUUGAGAAATT against Crisp3 | -0.712 |
| GGGACUGUAAUACCAUGAUTT against Rnase10 | 0.0343 |
| GGAACAGGAAUAUGAAAGATT against Olfr836 | -0.903 |

| Sequence | z-score |
| --- | --- |
| GGACUUCUAAAAAUCUCUGTT against Gabrb2 | 0.746 |
| GGAGGAACCUCAGAAACAGTT against Knstrn | -2.19 (active) |
| GGAUGUACAAUAAUUGGGATT against Pramel39 | 1.45 |
| CCACAUGUCACAUCUUUUCTT against Mrpl47 | 0.16 |
| CGAAUUCAUACCAGUGUGCTT against Ndufa10 | 2.84 (active) |
| GGACCUAAGCAUUUUACAUTT against Traf2 | -0.143 |
| CCAUCUUGAAGAUUCGUUCTT against Olfr486 | -1.24 |
| GGAACUCCUGACUCUCAGATT against Htra2 | -1.19 |
| GGUUUGCAAUAAUUUUCCCTT against Cyp2c66 | -0.0991 |
| CCAGUUGACAGGUUUGAUCTT against Habp4 | -0.255 |
| GGAACAUUUUGGAAAAGACTT against 1300017J02Rik | -0.0855 |
| GGUAAUGGAAAUGAACAAATT against Zfp353-ps | 0.381 |
| GGUAGGAAGCUAGAGAAAUTT against Synj2 | 0.139 |
| GGAUGAAGAACUGACUCCGTT against Mboat2 | -0.108 |
| GCAUUCAGAAAGUGUAUAATT against Tspan3 | -0.0953 |
| GCCAAAGUGUGUGUUGAAGTT against Gng11 | -0.296 |
| GGGAUCGUCCAGAUCUAAUTT against Apobec3 | -0.982 |
| GGACCAUGUUAGAGCAUGCTT against Traf2 | -2.36 (active) |
| GGAAAAAGCCUAACUAUGATT against Ccnl1 | -0.7 |
| CUCUCGAACAAUCAACCACTT against Olfr315 | 2.05 (active) |
| GGAGCCAUGCUAAGAGCAUTT against Dbil5 | 0.494 |
| GGUUGUAAAGGAAGAGAAGTT against Lyve1 | 0.397 |

| Sequence | z-score |
| --- | --- |
| GGAAGAUAUUGGUAAAAACTT against Uba1y | 0.584 |
| GGAAGCCUACCUUUAUAUUTT against Slc2a3 | 0.458 |
| GCGAGUACUUACUCUUCGUTT against Rpl3 | -0.355 |
| GCCGUGUGGUAAUAGUGUCTT against Dhrs13 | 0.442 |
| GGGAACAAGACAACACAGCTT against Adam11 | 2.03 (active) |
| GGAGUGAUAGUCAUCAAUGTT against Olfr357 | -0.464 |
| GGUGAUUCGUCAGAAGCUGTT against Gpr84 | -0.61 |
| GGCAUAUGCACUUUAUUUCTT against Cep97 | -0.339 |
| GGAGAAAACACAAUGUCUUTT against Limd1 | 0.441 |
| GGCCACUUGUCUCAUUGUGTT against Xlr4c | -1.93 |
| GGCAUAAGAAAAUGGACCCTT against Fhit | 2.04 (active) |
| GGUUUUUCAGCUUUGGAACTT against Decr1 | -0.822 |
| GGUUACCUAUUGGAUGACATT against Muc19 | -1.43 |
| GGUAAGUGGAGGUAUUCUUTT against Egln1 | 2.28 (active) |
| GGGUUGGAUAGAAUAUUGUTT against Xk | 1.4 |
| GGAGGAUUCAUGCUUUGUUTT against Morc2b | 0.238 |
| GAUUUCUAUACAGCCUAUCTT against Olfr799 | 0.312 |
| CGUUACGUAAAUCUUGUGATT against Sstr2 | 0.227 |
| GGAAAGAAAAAUGAAGCUUTT against Tmem167b | -0.548 |
| GGGAGUCUGGUGGAUUGAUTT against Rln1 | 0.0253 |
